# Hit rate of the full screen: of about 280,000 compounds, about 180 (0.064%) were called active. What follows is part of a selection rich in actives, with near analogues and random picks from the rest. Values without a mark were called inactive. The call rests on the fitted dose curve; in most records, active means well fitted inhibition curve with a large enough effect; inconclusive means small, poorly fitted or top-dose-only effect, or effect the other way; inactive means flat fitted curve, though single readings scatter.
# Molecular target: Thyroid hormone receptor beta (Homo sapiens) (UniProt P10828)
# Experiment: qHTS for Inhibitors of the Interaction of Thyroid Hormone Receptor and Steroid Receptor Coregulator 2; further: nearly all actives have a fitted effect of over 50% in size
# Settings: TRbeta-SRC2 peptide binding, fluorescence polarization, receptor liganded with 1 µM T3; series mostly up to 106 µM; activity change, negative = inhibition: at the top concentration
# Description: NIH Molecular Libraries Probe Production Network [MLPCN]
# NIH Chemical Genomics Center [NCGC]
# Assay Provider: R. Kip Guy, St. Jude Children's Research Hospital
# Thyroid receptor (TR) regulates many homeostatic processes including basal metabolism, cardiovascular function, body weight, and lipid trafficking. TR modulators are potential therapeutics for obesity and hyperlipidemias but current thyroid analogs have undesirable side effects, particularly cardiac stimulation. To identify inhibitors that specifically prevent the interaction of TR with the steroid receptor coregulator 2 (SRC2), a fluorescence polarization assay was screened. This assay detects interaction of the ligand-binding domain of human TRb with a Texas Red labeled SRC2 peptide, corresponding to a 20 amino acid region of the nuclear receptor interaction domain (Arnold et al., 2006). Small molecule inhibitors that block the interaction of TR and SRC2 are detected by a decrease in fluorescence polarization.
# Arnold, L. A.; Estebanez-Perpina, E.; Togashi, M.; Shelat, A.; Ocasio, C. A.; McReynolds, A. C.; Nguyen, P.; Baxter, J. D.; Fletterick, R. J.; Webb, P.; Guy, R. K. A high-throughput screening method to identify small molecule inhibitors of thyroid hormone receptor coactivator binding. Sci STKE 2006, p 13.
# NCGC Assay Protocol Summary:
# For screening, 5 uL/well 0.6 uM TRb and 20 nM SRC2 Texas Red in protein buffer (20mM Tris hydrochloride, 100mM NaCl, 10% glycerol, 1mM EDTA, 0.01% NP-40, 1mM DTT, 1uM T3 and 5% DMSO) was dispensed into black solid 1536-well plates (Grenier) using a solenoid-based dispenser. Following transfer of 23 nL compound or DMSO vehicle by a pin tool, the plates were centrifuged 15 s at 1000 RPM and incubated 5 hr at ambient temperature. The plates were read by an Envision (Perkin Elmer) to detect fluorescence polarization of SRC2 Texas Red (555 nm excitation and 632 nm emission). Data were normalized to unbound (all components except TRb) and bound SRC2 Texas Red controls. In this assay, we provide % activity data for each concentration as well as potencies for the active compounds.
# Keywords: NIH Roadmap, MLPCN, MLI, MLSMR, qHTS, NCGC, qHTS, thyroid hormone receptor, steroid receptor coactivator, fluorescence polarization
# Potency means the concentration at half of the fitted maximal effect.
# Sequence of Thyroid hormone receptor beta (Homo sapiens) (P10828 whole entry, looked up): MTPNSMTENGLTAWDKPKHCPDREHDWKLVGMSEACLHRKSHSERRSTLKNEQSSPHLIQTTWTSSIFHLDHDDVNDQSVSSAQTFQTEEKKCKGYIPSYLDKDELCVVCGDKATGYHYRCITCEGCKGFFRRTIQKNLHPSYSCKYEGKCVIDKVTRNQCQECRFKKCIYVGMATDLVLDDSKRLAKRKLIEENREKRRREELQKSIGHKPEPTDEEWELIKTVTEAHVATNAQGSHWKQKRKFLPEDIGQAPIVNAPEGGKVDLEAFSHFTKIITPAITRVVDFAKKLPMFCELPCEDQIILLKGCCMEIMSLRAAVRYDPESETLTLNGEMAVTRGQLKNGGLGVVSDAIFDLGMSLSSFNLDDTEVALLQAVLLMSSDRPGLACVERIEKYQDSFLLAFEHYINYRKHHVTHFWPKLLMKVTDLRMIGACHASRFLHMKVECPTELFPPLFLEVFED
SMILES,"activity change, negative = inhibition",Potency
O=C(/C=C/Nc1ccccc1OC(F)(F)F)C(F)(F)F,5.17%,
Cc1cccc(N2CCN(c3ccc(C(=O)O)cc3NC(=O)c3ccccc3F)CC2C)c1 (configuration not stated),-2.14%,
CC(C)c1ccc(S(=O)(=O)Nc2ccc(O)c(Sc3nc4ccccc4s3)c2)cc1,5.12%,
COc1ccc(CC(=O)Nc2nnc3n2CCS3)cc1OC,5.54%,
O=C(/C=C/c1ccccc1[N+](=O)[O-])OC1CCCCC1=O (configuration not stated),0.395%,
O=C(c1cnn(-c2ccc(F)cc2)c1-n1cccc1)N1CCN(c2ccc(F)cc2)CC1,-0.53%,
CCOc1cc(C2C(C(=O)OC)=C(C)NC3=C2C(=O)c2ccccc23)ccc1O (configuration not stated),11%,
COc1ccc(-c2cn3nc(N4CCC(C(=O)Nc5cccc(C)c5C)CC4)sc3n2)cc1,2.88%,
COC(=O)c1ccc(NC(=O)CSc2n[nH]c(-c3ccccc3)n2)cc1,1.11%,
CCOc1ccc(S(=O)(=O)Nc2ccc3oc4c(c3c2)CC(C)CC4)cc1 (configuration not stated),6.9%,
Cc1nc2nc(NCc3cccc(Br)c3)[nH]n2c(=O)c1Cc1ccccc1,-7.16%,
Cc1cc(C)cc(NC(=O)c2cnc3sc(N4CCCC4)nn3c2=O)c1,4.33%,
Cc1ccccc1CNC(=O)CCCn1nc(C)c2sc3ccccc3c2c1=O,-0.387%,
O=C(/C=C/c1ccccc1[N+](=O)[O-])NCC1CCCO1 (configuration not stated),1.44%,
COc1ccc(-n2ccnc(NCCc3ccc(Cl)cc3)c2=O)cc1OC,5.85%,
CCOc1cccc2c1N[C@@H](c1ccc(C(=O)O)cc1)[C@H]1CC=C[C@@H]21,14.7%,
Cc1cc(C)c(NC(=O)CN2C(=O)c3cccnc3Oc3ccc(Cl)cc32)c(C)c1,0.211%,
COc1c(O)c2c(=O)cc(OC)c3c4c(OC)cc(=O)c5c(O)c(OC)c6c(c(c1C[C@@](C)(O)[C@H]6C(C)=O)c23)c54,,35.5 µM (active)
Cc1cccc(N2CCN(C(=O)CCn3c(=O)c4cccn4c4cccnc43)CC2C)c1 (configuration not stated),4.81%,
O=C(N/N=C/c1c(Cl)[nH]c2ccccc12)c1sc2ccccc2c1Cl,0.527%,
O=C(Nc1nc2c(s1)CCCC2)c1ccccc1F,-5.58%,
C[Si](C)(C)N[Si](C)(C)C,2.92% [at 201 µM],
CC1=C(c2ccc(C)cc2)S(=O)(=O)NC1=NCCCN1CCN(c2cc(C)ccc2C)CC1,-0.687%,
COc1ccc(-c2nc(C)c(CCNC(=O)c3ccc(C(F)(F)F)cc3)s2)cc1OC,0.0329%,
O=C(NCCCN1CCN(c2cccc(Cl)c2)CC1)c1nnc(Cc2ccc(F)cc2Cl)o1,5.2%,

SMILES,"activity change, negative = inhibition",Potency
CCOCCCNC(=O)c1c(NC(=O)Cc2coc3ccc(C)cc23)sc2c1CCC2,-6.01% [at 53 µM],
CCOc1ccc(N(Cc2ccccc2)C(=O)c2nc(S(C)(=O)=O)ncc2Cl)cc1,-7.22%,
CCN(CC)c1ccc(NC(=O)CN2CCN(CC(=O)Nc3ccc(Cl)cc3)CC2)cc1,0.686%,
COc1ccc(CNC(=O)c2ccc(NC(=O)N3CC4CCCN4c4ccccc43)cc2)cc1 (configuration not stated),-4.18%,
Oc1ccc(-c2nc3ccc(Cl)cn3c2Nc2ccc3c(c2)OCO3)cc1,-5.33%,
CCOC(=O)c1c(C)oc2nc(C)nc(N3CCN(c4ccc(OC)cc4)CC3)c12,4.33%,
CC1CCCCC1NC(=O)/C(C#N)=C/C=C/c1ccccc1[N+](=O)[O-] (configuration not stated),,39.8 µM (active)
CCc1cccc(NC(=O)CN(C)S(=O)(=O)c2ccc3[nH]c4c(c3c2)CCCC4)c1,-2.3%,
CCN(CC)CCNc1ncnc2c1cnn2-c1cc(Cl)ccc1C,8.58%,
COc1ccc(CCNC(=O)c2ccc(CSCc3ccc(C)cc3)o2)cc1OC,-6.17%,
COc1ccc2c(c1)c(N1CCCC1=O)c(C(=O)Nc1ccc(OC)c(Cl)c1)n2C,3.35%,
CCN(Cc1ccccc1)C(=O)c1cn(-c2cccc(OC)c2)c(=O)c2ccccc12,0.692%,
CCN(CC)c1cc(NC2CCCCC2)c2c3c(onc13)-c1ccccc1C2=O,-2.27%,
CC(C)c1ccc(C2CC(=O)N3CN(C4CCCCC4)CSC3=C2C#N)cc1 (configuration not stated),-3.24%,
COc1cccc(CNC(=O)CCC(=O)N2CC3CCCN3c3ccccc32)c1 (configuration not stated),3.45%,
COc1ccc(-c2onc(C)c2C)cc1S(=O)(=O)NCC1CCN(Cc2cccc(F)c2)CC1,2.95%,
Cc1ccc(O)c(NC(=O)CCS(=O)(=O)c2nc(-c3ccc4c(c3)OCO4)cc(C(F)(F)F)n2)c1,0.6%,
O=C(NC1CC(=O)N(c2ccc(F)cc2)C1)c1ccc(S(=O)(=O)N2CCCC2)cc1 (configuration not stated),-0.489%,
CCN(CC)c1ccc(NS(=O)(=O)c2cc(-c3cc(C)no3)ccc2C)c(C)c1,7.58%,
CCOc1ccc2oc(=O)cc(CN3CCN(C(=O)c4ccc(F)cc4)CC3)c2c1,-8.37%,
Cc1cc(=O)n(CC(=O)Nc2cccc([N+](=O)[O-])c2)c(-n2nc(C)cc2C)n1,3.16%,
Cc1c(C)n(Cc2ccc(Cl)cc2)c2ccc(C(=O)NCCc3ccc(S(N)(=O)=O)cc3)cc12,-3.01%,
Cc1nnc(NC(=O)CSc2nc3c([nH]c4ccccc43)c(=O)n2-c2cccc(Cl)c2)s1,6.72%,
Cc1cccc(OCCSc2nc3ccccc3n2CC(=O)N2CCCCC2)c1C,-1.35%,
Cc1cccc(N2CCN(C3=C(c4ccccc4)C(=O)c4ccccc43)CC2)c1C,-3.14%,

SMILES,"activity change, negative = inhibition",Potency
CCCOc1ccc(N/C=C/C(=O)C(C)(C)C)cc1,4.71%,
Cc1nc2nc(SCC(=O)N(Cc3ccccc3)C(C)C)nn2c(C)c1Cc1ccccc1Cl,6.02%,
CCN(CC)c1ccc(NC(=O)CN2C(=O)c3cccnc3Oc3ccc(Cl)cc32)c(C)c1,0.578%,
COc1ccccc1N1CCN(CCCNC(=O)c2cnn(-c3ccccc3Cl)c2C2CCN(C(=O)OC(C)(C)C)CC2)CC1,5.02%,
COc1ccc(-c2cc(NCc3ccc(F)cc3)n3cnnc3n2)cc1,2.27%,
COc1ccc(N=C(C)c2sc3ccccc3c2O)cc1,1.68%,
Cc1cc2c(cc3c(SCc4cccc(Cl)c4)nnc(C)n32)o1,7.69%,
O=C(CSc1nc2nccnc2c(=O)n1CCc1c[nH]c2ccccc12)Nc1ccccc1F,-1.34%,
COc1ccc(-c2cc(C(=O)NCc3cc(OC)c(OC)c(OC)c3)[nH]n2)cc1,1.65%,
COc1ccc2cc(CNc3ccc(OC)c(OC)c3)c(=O)n(CC(=O)Nc3ccccc3F)c2c1,-2.35%,
CCn1c(C)c(C)c2cc(C(=O)NCCc3cc(OC)ccc3OC)ccc21,-5.66%,
CCn1cc(C(=O)N2CCN(c3cc(C)ccc3C)CC2)c(=O)c2cc(S(=O)(=O)N(C)C3CCCCC3)ccc21,1.74%,
COc1cc(NC(=O)c2noc3c2CSc2ccccc2-3)cc(OC)c1OC,3.67%,
COc1ccc(N2CCN(c3cc(C)nc4nncn34)CC2)cc1,2.01%,
CCOC(=O)c1cnc2c(C)cc(C)cc2c1Nc1ccc(N2CCOCC2)cc1,4.22%,
Cc1cc(C)cc(NC(=O)CSc2oc(-c3ccccc3)nc2S(=O)(=O)c2ccc(Cl)cc2)c1,3.51%,
Cc1ccc(-c2nc3ccccn3c2Nc2c(C)cccc2C)o1,2.13%,
CCOC(=O)N1CCc2c(sc(NCc3cccc(F)c3)c2C(=O)Nc2ccccc2OCC)C1,-2.15%,
CCCn1c(NCc2ccc(N(CC)CC)cc2)nc2ccccc21,5.29%,
CC1Cc2cc(S(=O)(=O)CCC(=O)NCc3ccc(Cl)cc3)ccc2N1C(=O)C1CC1 (configuration not stated),0.303%,
CCOC(=O)c1oc2ccc(S(=O)(=O)n3nc(-c4ccccc4OC)cc3N)cc2c1C,-12.1%,
Cc1ccc(Nc2c(-c3ccc(N(C)C)cc3)nc3nc[nH]n23)cc1,2.09%,
Cc1ccc(NC(=O)c2oc3ccc(S(=O)(=O)N4CCCCC4)cc3c2C)cc1Cl,-6.34%,
COc1ccccc1N1CCN(C(=O)C2CCN(S(=O)(=O)c3c(C)noc3/C=C/c3ccc(C)cc3)CC2)CC1,7.45%,
CCN(CCCNC(=O)c1ccc(Sc2ccc(C)cc2)c(NC(C)=O)c1)c1cccc(C)c1,-0.569%,

SMILES,"activity change, negative = inhibition",Potency
CN(C)c1ccc(N/C=C/C(=O)C(F)(F)F)cc1,,44.7 µM (active)
CCOC(=O)C1CCCN(C(=O)Cn2ncc3c(C)n(Cc4ccc(F)cc4)c(C)c3c2=O)C1 (configuration not stated),-3.95%,
CCOc1cccc(NC(=O)CSc2ncc(-c3ccc(Cl)cc3)[nH]2)c1,8.96%,
CN(CC(=O)Nc1ccccc1F)S(=O)(=O)c1ccc2c(c1)c(=O)n(C)c(=O)n2C,2.82%,
Cc1ccc2nc(-c3ccc(O)cc3)c(Nc3ccc4c(c3)OCO4)n2c1,-5.88%,
Cn1nc(-c2ccccc2)c(-c2ccccc2)c(C(=O)Nc2ccc(S(N)(=O)=O)cc2)c1=O,-7.69%,
O=C(NCc1ccc(F)cc1)c1ccc2nc(N3CCCCC3)sc2c1,3.71%,
CCOc1ccc(CNC(=O)c2ccc(CS(=O)c3ccccc3)o2)cc1 (configuration not stated),2.05%,
COc1ccc(Cl)cc1NC(=O)c1sc2nc3c(cc2c1N)CN(C)CC3,0.478%,
Cc1ccc(CN2CCc3nc(N4CCN(C)CC4)ncc3C2)cc1,-3.16%,
COc1cccc(-n2cc(C(=O)NCc3cccc(Cl)c3)c3ccccc3c2=O)c1,5.09%,
COc1ccc(C2=NC(c3ccncc3)=Nc3ccc(Br)cc3N2)cc1,-4.88%,
O=C(C1CCCN(S(=O)(=O)c2cccc3nonc23)C1)N1CCN(c2ccccc2F)CC1 (configuration not stated),-9.58%,
Cc1ccc(-c2nc(SCc3ccc(Br)cc3)n3[nH]c(=O)cc3n2)cc1,-0.18%,
Cc1ccccc1CS(=O)(=O)CC1Nc2ccc(C(=O)NCc3ccc(Cl)cc3)cc2NC1=O (configuration not stated),-3.54%,
COc1ccc(-c2cn3c(n2)sc2cc(C(=O)Nc4ccccc4F)ccc23)cc1,0.784%,
CC(C)c1ccc(OCC(=O)N(Cc2ccc(N(C)C)cc2)C2CCS(=O)(=O)C2)cc1 (configuration not stated),1.18%,
O=C1CSC2(C(=O)N(Cc3ccccc3)c3ccccc32)N1c1cccc(F)c1 (configuration not stated),3.71%,
Oc1ccc(N=Cc2sc3ccccc3c2Cl)cc1,,14.1 µM (active)
Cc1ccc(Nc2nnc(-c3ccc(C)c(S(=O)(=O)N4CCCCC4)c3)c3ccccc23)cc1,-3.05%,
Cc1ccc(NC2=C(c3ccc(C(F)(F)F)cc3)C(=O)c3ccccc32)cc1F,10.8%,
CCCC/C=C/CCCCO,2.76% [at 201 µM],

# — PubChem BioAssay AID1469 (National Center for Advancing Translational Sciences (NCATS), 2008)
